Source: PubChem BioAssay (NCATS)
Records with an inconclusive call do not appear. Calls of active or inactive are those of the source. Calls follow the shape of the dose curve; as a rule, active = well fitted cell-killing curve with a large enough effect; inconclusive = small, poorly fitted or top-dose-only effect, or effect the other way; inactive = no such curve, though single readings can be large or run the other way.
Potency is read from the fitted curve at half-maximal effect.

Experiment: Quantitative High-Throughput drug screen in 47 multiple myeloma cell lines against the NCATS MIPE library collection: UTMC2_PLB cell viability assay (AID 1919868); also: nearly all actives have a fitted effect of over 55% in size
Details: CellTiter-Glo ATP luminescence, 48 h; viability (% of DMSO control): at 45.8 µM (top of the series) unless noted
Excerpt: PI: Beverly A. Mock Ph.D.
Laboratory of Cancer Biology and Genetics,
Center for Cancer Research, National Cancer Institute,
National Institute of Health, Bethesda, Maryland
Drug resistance and disease progression are common in multiple myeloma (MM) patients, underscoring the need for new therapeutic combinations. […] We hypothesized that effective combinations would reduce MYC expression and enhance p16 activity. […] These preclinical data identify potentially useful drug combinations for evaluation in drug-resistant MM and reveal potential mechanisms of combined drug sensitivity.
Described herein is the primary MIPE qHTS used to cherrypick compounds. Validated compounds were then further tested for potential synergistic activiy.
[1] Peat TJ, Gaikwad SM, Dubois W, Gyabaah-Kessie N, Zhang S, Gorjifard S, Phyo Z, Andres M, Hughitt VK, Simpson RM, Miller MA, Girvin AT, Taylor A, Williams D, D'Antonio N, Zhang Y, Rajagopalan A, Flietner E, Wilson K, Zhang X, Shinn P, Klumpp-Thomas C, McKnight C, Itkin Z, Chen L, Kazandijian D, Zhang J, Michalowski AM, Simmons JK, Keats J, Thomas CJ, Mock BA. Drug combinations identified by high-throughput screening promote cell cycle transition and upregulate Smad pathways in myeloma. Cancer Lett. 2023 Aug 1;568:216284. doi: 10.1016/j.canlet.2023.216284. Epub 2023 Jun 24. PMID: 37356470; PMCID: PMC10408729.
SEQUENCE No. (e.g., 1, 2, 3, etc.); […] (e.g., Cells, Incubation, Reagent, etc.); VALUE and DESCRIPTION.
1; Cells; 5 uL; white, solid bottom 1536-well Greiner assay plate.
2; Compounds; 23 nL; Kalypsis pin tool (Wako USA) equipped with a 1536-well pin head to transfer to the assay plates.
3; Incubation; 48 hours; 37C incubation.
4; Reagent;5uL; CellTiter Glo (Promega).
5; Detector; 425V; Luminescence; Viewlux PerkinElmer.
NOTES (numbers refer to Sequence numbers above)
1. The cell-based screening methods employed in this study were like those previously published. Briefly, the corresponding myeloma cell lines were screened in 1,536-well plates with 500 cells, 5-uL per well for inhibition of cell viability (assessed by measuring ATP levels with CellTiterGlo).
2. NCATS MIPE 4.0 library of approved and investigational drugs were added using the Kalypsis pin tool. Wells treated with DMSO only for 100% viability and media only for 0% viability were used as controls.
3. The assay plates were covered and incubated for 48 hours in a 37C, 5% CO2 incubator with controlled humidity.
4. After 48 hours, CellTilter-GloTM luminescent substrate mix (Promega) reagent was added to the assay plate and plates we incubated for 5 min at room temperature.
5. Signal was measured as median relative luminescence units on a ViewLux (PerkinElmer) multiplate reader.
[1] Heske CM, Davis MI, Baumgart JT, Wilson K, Gormally MV, Chen L, Zhang X, Ceribelli M, Duveau DY, Guha R, Ferrer M, Arnaldez FI, Ji J, Tran HL, Zhang Y, Mendoza A, Helman LJ, Thomas CJ. Matrix Screen Identifies Synergistic Combination of PARP Inhibitors and Nicotinamide Phosphoribosyltransferase (NAMPT) Inhibitors in Ewing Sarcoma. Clin Cancer Res. 2017 Dec 1;23(23):7301-7311. doi: 10.1158/1078-0432.CCR-17-1121. Epub 2017 Sep 12. PMID: 28899971; PMCID: PMC6636827.
With `Cc1cc(N2CCOCC2)cc2[nH]c(-c3c(NC[C@@H](O)c4cccc(Cl)c4)cc[nH]c3=O)nc12` the Potency was 66.2 nM (active).
With `CCC1=C[C@@H]2CN(C1)Cc1c([nH]c3ccccc13)[C@@](C(=O)OC)(c1cc3c(cc1OC)N(C)[C@@H]1[C@@](O)(C(=O)OC)[C@H](OC(C)=O)[C@]4(CC)C=CCN5CC[C@]31[C@@H]54)C2` the Potency was 1 nM (active).
With `O=C(O)c1ccc2cc(-c3ccc(O)c(C45CC6CC(CC(C6)C4)C5)c3)ccc2c1` the Potency was 264 nM (active).
For `O=C(C=Cc1cccc(S(=O)(=O)Nc2ccccc2)c1)NO`, the Potency was 1080 nM (active).
For `CCN(CC)CCNC(=O)c1ccc2nc(-c3ccccc3)c(-c3ccc(CN4CCC(n5c(=O)[nH]c6ccccc65)CC4)cc3)nc2c1`, the Potency was 1320 nM (active).
With `Cc1cc(Nc2cc(NC(=O)c3c(Cl)cccc3Cl)ccn2)nc(N)n1` the Potency was 2960 nM (active).
For `CCCNC(=O)Nc1ccc(Oc2ncnc3cc(OC)c(OC)cc23)cc1Cl`, the Potency was “inactive”.
For `COc1ccc(-n2nc(C(N)=O)c3c2C(=O)N(c2ccc(N4CCCCC4=O)cc2)CC3)cc1`, the Potency was “inactive”.
In the case of `Clc1cccc(-c2nnnn2Cc2cccnc2)c1Cl`, the Potency is reported as “inactive”.
For `CCn1nnc2c(N3CCOCC3)nc(-c3ccc(NC(=O)Nc4ccc(C(=O)N5CCN(C)CC5)cc4)cc3)nc21`, the Potency was 5.3 nM (active).
In the case of `CC1(C)CC(=O)c2c(C(F)(F)F)nn(-c3ccc(C(N)=O)c(NC4CCC(OC(=O)CN)CC4)c3)c2C1` (stereo not given), the Potency is reported as 209 nM (active).
For `CC(C)(C)c1cc(C(C)(C)C)c(NC(=O)c2c[nH]c3ccccc3c2=O)cc1O`, the Potency was “inactive”.
With `COc1cc2c(Oc3ccc4[nH]c(C)cc4c3F)ncnc2cc1OCCCN1CCCC1` the Potency was 26400 nM (active).
For `CC(C)c1cnn2c(NCc3ccccc3)cc(N[C@@H](CO)[C@H](O)CO)nc12`, the Potency was 209 nM (active).
For `COC(=O)c1ccc2c(C(=Nc3ccc(N(C)C(=O)CN4CCN(C)CC4)cc3)c3ccccc3)c(O)[nH]c2c1`, the Potency was 6620 nM (active).
For `COc1c(OCCCN2CCOCC2)ccc2c3n(c(=NC(=O)c4cnc(N)nc4)nc12)CCN3`, the Potency was 115 nM (active).
For `CCCn1c(=O)c2[nH]c(-c3cnn(Cc4cccc(C(F)(F)F)c4)c3)nc2n(CC)c1=O`, the Potency was “inactive”.
For `CN(c1ncccc1CNc1nc(Nc2ccc3c(c2)CC(=O)N3)ncc1C(F)(F)F)S(C)(=O)=O`, the Potency was 2350 nM (active).
For `CN(C)CC=CC(=O)Nc1cc2c(Nc3ccc(F)c(Cl)c3)ncnc2cc1O[C@H]1CCOC1`, the Potency was 5260 nM (active).
With `CCN1CCN(CC(=O)Nc2ccc(-c3cccc4c(=O)cc(N5CCOCC5)oc34)c3sc4ccccc4c23)CC1` the Potency was 187 nM (active).
In the case of `CC(C)(C)OC(=O)Nc1ccc(-c2cc(C(=O)NCCCCCCC(=O)NO)no2)cc1`, the Potency is reported as 590 nM (active).
With `Cc1cc(Nc2cc(CN3CCOCC3)c3nc(C)c(Cc4ccc(Cl)cc4F)n3n2)n[nH]1` the Potency was 2350 nM (active).
With `Cc1ccc(C(N)=O)cc1Nc1nccc(-c2cn(C(C)C)c3cnccc23)n1` the Potency was 6620 nM (active).
In the case of `Cc1c(CN2CCN(S(C)(=O)=O)CC2)sc2c(N3CCOCC3)nc(-c3cnc(N)nc3)nc12`, the Potency is reported as 26.4 nM (active).
In the case of `Nc1ccccc1NC(=O)c1ccc(CNC(=O)OCc2cccnc2)cc1`, the Potency is reported as 1320 nM (active).
For `CNC(=O)CN1CCC(Oc2cc3c(Nc4cccc(Cl)c4F)ncnc3cc2OC)CC1`, the Potency was 33.2 nM (active).
With `CC[C@H]1CN2CCc3cc(OC)c(OC)cc3[C@H]2C[C@@H]1C[C@@H]1NCCc2cc(OC)c(OC)cc21` the Potency was 187 nM (active).
In the case of `CC(=O)Nc1nc(C)c(-c2ccc(Cl)c(S(=O)(=O)NCCO)c2)s1`, the Potency is reported as 526 nM (active).
With `CNC(=O)c1nn(C)c2c1C(C)(C)Cc1cnc(Nc3ccc(N4CCN(C)CC4)cc3)nc1-2` the Potency was 8330 nM (active).
In the case of `CN[C@H]1CCc2cc(OC)c(OC)c(OC)c2-c2ccc(OC)c(=O)cc21`, the Potency is reported as 9.3 nM (active).
With `Cc1c(C)n(Cc2ccc(-c3ccccc3C(=O)O)cc2)c2ccc(C(=O)N[C@@H](C)c3ccc([N+](=O)[O-])cc3)cc12` the Potency was 20900 nM (active).
With `Cn1c(=O)n(-c2ccc(C(C)(C)C#N)cc2)c2c3cc(-c4cnc5ccccc5c4)ccc3ncc21` the Potency was 9.3 nM (active).
In the case of `CCC[C@H](NC(=O)C(C#N)=Cc1cccc(Br)n1)c1ccccc1`, the Potency is reported as 2090 nM (active).
In the case of `CCS(=O)(=O)c1cccc(-c2cc(C(=O)NC3CCN(C)CC3)c(C)c3[nH]c4ncc(C)cc4c23)c1`, the Potency is reported as 118 nM (active).
For `CC1COC2(CCN(c3nc(=O)c4cc(C(F)(F)F)cc([N+](=O)[O-])c4s3)CC2)O1` (stereo not given), the Potency was “inactive”.
For `Cc1nc(N)ncc1-c1nc(N2CCOCC2)c2sc(C(C)(C)O)cc2n1`, the Potency was 332 nM (active).
With `CC(C)CC(=O)Nc1n[nH]c2c1CN(C(=O)C1CCN(C)CC1)C2(C)C` the Potency was 2350 nM (active).
For `CC1=C(CO)C(=O)O[C@@H]([C@@H](C)[C@H]2CC[C@H]3[C@@H]4C[C@H]5O[C@]56[C@@H](O)C=CC(=O)[C@]6(C)[C@@H]4CC[C@]23C)C1`, the Potency was 296 nM (active).
In the case of `Cc1ccc(-c2ncn(-c3ccc(Nc4nccc(-c5cccc(N6CCOCC6)c5)n4)cc3)n2)cn1`, the Potency is reported as 187 nM (active).
For `C=CC(=O)Nc1cc2c(Nc3ccc(F)c(Cl)c3)ncnc2cc1C#CC(C)(C)N1CCN(C)CC1`, the Potency was 2350 nM (active).
